The record followed here is ChEMBL document CHEMBL1961873, “Compounds: GSK PKIS; Assays: Nanosyn kinase panel” (2012).

The term inhibition denotes the change of the read-out against control, counted positive when it falls.

The target of assay [1] is Protein kinase C gamma type (Homo sapiens) (UniProt P05129). As to conditions: at 1 µM.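 Further: each value is an averaged percent inhibition of the enzyme.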
Assay [2] addresses T1, Protein kinase C iota type (Homo sapiens) (UniProt P41743).
T1 sequence (whole entry): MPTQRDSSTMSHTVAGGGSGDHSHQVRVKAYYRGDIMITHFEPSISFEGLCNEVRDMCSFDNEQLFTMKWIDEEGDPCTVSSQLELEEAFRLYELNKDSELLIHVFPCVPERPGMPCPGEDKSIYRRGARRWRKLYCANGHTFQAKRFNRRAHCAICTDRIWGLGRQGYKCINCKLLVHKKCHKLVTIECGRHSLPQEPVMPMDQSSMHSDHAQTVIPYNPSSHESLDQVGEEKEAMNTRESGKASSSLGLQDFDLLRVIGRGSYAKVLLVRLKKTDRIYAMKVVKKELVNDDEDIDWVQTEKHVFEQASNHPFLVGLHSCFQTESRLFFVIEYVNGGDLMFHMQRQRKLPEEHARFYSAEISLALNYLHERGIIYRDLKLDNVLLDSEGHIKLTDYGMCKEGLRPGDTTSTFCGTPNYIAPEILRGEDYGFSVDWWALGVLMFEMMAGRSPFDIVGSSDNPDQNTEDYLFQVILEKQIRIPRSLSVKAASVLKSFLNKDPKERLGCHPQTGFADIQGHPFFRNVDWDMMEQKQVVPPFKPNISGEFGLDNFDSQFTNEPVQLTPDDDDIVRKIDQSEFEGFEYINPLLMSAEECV
As to conditions: at 0.1 µM.

Assay [3] has as its target T1, Protein kinase C iota type (Homo sapiens). The note with it: at 1 µM.
For assay [4], the target named is Protein kinase C theta type (Homo sapiens) (UniProt Q04759). As to conditions: at 0.1 µM.
Protein kinase C theta type (Homo sapiens), sequence (Q04759 whole entry, looked up): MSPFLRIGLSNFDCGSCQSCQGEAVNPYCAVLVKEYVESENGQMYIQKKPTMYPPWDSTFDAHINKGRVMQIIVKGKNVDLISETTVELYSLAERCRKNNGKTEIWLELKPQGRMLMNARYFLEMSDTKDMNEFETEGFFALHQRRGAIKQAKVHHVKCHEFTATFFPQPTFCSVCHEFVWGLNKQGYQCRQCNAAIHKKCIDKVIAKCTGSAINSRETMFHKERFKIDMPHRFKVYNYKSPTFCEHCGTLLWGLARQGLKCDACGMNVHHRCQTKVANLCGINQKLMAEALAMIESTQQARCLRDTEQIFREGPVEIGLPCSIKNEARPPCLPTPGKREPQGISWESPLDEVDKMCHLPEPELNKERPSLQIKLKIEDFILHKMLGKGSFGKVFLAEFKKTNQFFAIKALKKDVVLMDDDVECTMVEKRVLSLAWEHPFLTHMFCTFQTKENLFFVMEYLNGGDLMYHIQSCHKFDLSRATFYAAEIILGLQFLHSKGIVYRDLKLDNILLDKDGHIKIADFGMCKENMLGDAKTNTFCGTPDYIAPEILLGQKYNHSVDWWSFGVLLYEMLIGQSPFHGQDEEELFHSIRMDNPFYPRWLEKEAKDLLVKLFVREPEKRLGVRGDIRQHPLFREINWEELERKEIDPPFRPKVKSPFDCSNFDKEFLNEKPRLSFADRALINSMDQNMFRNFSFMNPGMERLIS
Assay [5] shares this target. As to conditions: at 1 µM.
The target of assay [6] is Protein kinase C beta type (Homo sapiens) (UniProt P05771). The note with it: at 0.1 µM.
Protein kinase C beta type (Homo sapiens), sequence (P05771 2-671 limits assumed): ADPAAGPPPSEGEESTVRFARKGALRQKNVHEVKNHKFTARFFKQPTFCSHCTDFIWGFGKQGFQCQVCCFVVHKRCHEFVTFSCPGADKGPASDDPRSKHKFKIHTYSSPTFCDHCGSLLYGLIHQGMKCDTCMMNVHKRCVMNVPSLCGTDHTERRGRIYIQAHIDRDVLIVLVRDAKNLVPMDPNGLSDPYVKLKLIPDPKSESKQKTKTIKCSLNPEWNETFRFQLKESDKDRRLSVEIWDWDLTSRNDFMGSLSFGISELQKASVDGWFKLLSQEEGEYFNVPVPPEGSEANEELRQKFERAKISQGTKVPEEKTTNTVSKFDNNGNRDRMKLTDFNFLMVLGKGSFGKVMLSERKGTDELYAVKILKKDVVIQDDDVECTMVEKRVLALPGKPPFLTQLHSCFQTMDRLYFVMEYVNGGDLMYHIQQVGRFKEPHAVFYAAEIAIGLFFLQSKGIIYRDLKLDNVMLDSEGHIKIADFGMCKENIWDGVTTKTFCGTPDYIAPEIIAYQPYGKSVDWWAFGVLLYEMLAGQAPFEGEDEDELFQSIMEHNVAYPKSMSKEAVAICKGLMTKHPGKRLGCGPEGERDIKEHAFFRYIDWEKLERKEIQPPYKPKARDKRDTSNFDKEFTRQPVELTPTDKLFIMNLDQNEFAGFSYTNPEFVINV
The target is the same in assay [7]. As to conditions: at 1 µM.
For assay [8], the target named is T2, Serine/threonine-protein kinase D1 (Homo sapiens) (UniProt Q15139).
T2 sequence (whole entry): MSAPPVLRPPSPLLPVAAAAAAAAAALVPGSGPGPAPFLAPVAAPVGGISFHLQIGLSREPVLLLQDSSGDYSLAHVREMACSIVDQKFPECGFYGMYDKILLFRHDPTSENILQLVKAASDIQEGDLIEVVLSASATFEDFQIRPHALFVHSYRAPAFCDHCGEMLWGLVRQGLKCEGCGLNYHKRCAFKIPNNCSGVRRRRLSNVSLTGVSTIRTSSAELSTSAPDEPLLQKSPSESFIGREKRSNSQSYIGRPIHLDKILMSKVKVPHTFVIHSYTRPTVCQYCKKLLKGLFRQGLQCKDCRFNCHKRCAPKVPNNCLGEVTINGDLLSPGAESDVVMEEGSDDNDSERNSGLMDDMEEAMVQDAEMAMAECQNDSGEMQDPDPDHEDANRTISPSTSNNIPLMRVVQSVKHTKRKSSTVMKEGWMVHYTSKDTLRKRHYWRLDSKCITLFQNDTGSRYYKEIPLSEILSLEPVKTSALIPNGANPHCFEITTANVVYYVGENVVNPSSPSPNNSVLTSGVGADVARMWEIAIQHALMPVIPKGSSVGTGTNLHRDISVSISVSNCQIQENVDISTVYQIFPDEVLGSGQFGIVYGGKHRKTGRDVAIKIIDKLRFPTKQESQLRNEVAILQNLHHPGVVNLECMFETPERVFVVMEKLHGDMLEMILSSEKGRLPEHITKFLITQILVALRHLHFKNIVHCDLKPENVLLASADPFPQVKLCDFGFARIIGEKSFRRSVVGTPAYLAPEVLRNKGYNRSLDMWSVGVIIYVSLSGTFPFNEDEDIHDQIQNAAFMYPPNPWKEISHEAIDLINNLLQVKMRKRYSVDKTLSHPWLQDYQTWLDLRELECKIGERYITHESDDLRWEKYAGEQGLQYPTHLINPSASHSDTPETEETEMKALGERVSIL
The note with it: at 0.1 µM.

Assay [9] concerns the target T2, Serine/threonine-protein kinase D1 (Homo sapiens). As to conditions: at 1 µM.
The target of assay [10] is T3, Serine/threonine-protein kinase D2 (Homo sapiens) (UniProt Q9BZL6).
T3 sequence (whole entry): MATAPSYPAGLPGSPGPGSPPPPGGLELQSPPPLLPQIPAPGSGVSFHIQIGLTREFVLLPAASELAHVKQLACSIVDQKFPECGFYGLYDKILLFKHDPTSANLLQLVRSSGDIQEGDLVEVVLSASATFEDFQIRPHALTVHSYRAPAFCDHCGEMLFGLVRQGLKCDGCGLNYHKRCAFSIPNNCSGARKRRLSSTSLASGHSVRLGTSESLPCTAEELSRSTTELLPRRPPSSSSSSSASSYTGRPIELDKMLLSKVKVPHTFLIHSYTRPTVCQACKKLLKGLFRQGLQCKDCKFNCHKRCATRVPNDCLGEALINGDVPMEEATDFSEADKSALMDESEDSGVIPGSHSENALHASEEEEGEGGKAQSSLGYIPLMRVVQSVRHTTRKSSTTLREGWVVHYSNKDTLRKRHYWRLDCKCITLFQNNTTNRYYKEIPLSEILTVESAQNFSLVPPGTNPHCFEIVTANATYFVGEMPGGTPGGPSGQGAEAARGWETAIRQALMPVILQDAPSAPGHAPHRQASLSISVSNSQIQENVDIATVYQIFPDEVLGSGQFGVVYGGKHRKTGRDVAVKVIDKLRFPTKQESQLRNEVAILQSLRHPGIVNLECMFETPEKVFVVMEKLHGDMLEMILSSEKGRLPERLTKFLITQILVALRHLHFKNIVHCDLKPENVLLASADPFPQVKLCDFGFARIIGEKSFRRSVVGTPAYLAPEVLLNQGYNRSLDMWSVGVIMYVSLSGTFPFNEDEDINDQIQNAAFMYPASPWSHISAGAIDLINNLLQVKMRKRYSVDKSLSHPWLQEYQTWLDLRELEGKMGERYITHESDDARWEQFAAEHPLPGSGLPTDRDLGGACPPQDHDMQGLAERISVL
The note with it: at 0.1 µM.

The target of assay [11] is T3, Serine/threonine-protein kinase D2 (Homo sapiens). The note with it: at 1 µM.
The target in assay [12] is T4, Serine/threonine-protein kinase D3 (Homo sapiens) (UniProt O94806).
T4 sequence (whole entry): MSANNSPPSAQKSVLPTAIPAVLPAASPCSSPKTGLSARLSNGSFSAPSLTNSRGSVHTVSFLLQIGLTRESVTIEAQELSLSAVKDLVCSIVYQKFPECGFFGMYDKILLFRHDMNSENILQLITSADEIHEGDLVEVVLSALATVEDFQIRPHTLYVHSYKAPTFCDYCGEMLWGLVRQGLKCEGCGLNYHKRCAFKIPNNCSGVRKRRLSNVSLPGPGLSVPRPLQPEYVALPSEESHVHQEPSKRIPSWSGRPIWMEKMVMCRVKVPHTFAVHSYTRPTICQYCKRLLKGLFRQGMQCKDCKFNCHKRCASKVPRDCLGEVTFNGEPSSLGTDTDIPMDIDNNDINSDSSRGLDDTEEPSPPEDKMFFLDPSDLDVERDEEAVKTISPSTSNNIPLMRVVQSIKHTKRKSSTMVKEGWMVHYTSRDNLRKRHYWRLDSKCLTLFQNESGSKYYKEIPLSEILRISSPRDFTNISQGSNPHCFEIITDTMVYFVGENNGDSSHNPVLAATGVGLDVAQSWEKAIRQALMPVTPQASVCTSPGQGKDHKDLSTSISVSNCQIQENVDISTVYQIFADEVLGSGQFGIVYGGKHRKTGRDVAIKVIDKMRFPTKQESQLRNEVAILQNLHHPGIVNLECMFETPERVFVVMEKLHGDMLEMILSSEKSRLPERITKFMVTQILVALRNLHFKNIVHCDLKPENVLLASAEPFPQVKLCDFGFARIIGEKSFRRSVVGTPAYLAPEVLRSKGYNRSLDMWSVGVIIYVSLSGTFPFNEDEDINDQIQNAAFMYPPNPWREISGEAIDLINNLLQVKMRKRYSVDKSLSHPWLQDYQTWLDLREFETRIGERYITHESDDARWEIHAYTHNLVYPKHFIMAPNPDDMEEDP
The note with it: at 0.1 µM.

The target of assay [13] is T4, Serine/threonine-protein kinase D3 (Homo sapiens). As to conditions: at 1 µM.
For assay [14], the target named is T5, cGMP-dependent protein kinase 1 (Homo sapiens) (UniProt Q13976).
T5 sequence (whole entry): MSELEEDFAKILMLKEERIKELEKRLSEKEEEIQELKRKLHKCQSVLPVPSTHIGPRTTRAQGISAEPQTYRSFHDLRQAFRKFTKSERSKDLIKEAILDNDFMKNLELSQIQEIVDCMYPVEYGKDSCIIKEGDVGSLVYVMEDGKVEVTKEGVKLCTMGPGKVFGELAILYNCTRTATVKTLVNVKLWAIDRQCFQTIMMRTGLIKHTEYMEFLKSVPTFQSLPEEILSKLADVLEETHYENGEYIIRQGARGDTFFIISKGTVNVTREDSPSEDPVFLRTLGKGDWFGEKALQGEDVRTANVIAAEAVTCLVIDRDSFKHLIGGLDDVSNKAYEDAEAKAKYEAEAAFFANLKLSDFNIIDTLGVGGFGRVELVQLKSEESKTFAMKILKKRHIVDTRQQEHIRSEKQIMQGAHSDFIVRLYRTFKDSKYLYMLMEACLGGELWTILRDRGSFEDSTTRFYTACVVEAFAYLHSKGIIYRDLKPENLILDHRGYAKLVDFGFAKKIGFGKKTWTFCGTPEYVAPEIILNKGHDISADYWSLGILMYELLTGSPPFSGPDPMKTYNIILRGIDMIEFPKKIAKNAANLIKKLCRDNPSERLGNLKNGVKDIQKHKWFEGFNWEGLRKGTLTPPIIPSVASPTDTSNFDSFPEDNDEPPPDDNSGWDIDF
As to conditions: at 0.1 µM.

Assay [15] concerns the target T5, cGMP-dependent protein kinase 1 (Homo sapiens). As to conditions: at 1 µM.
Assay [16] addresses T6, cGMP-dependent protein kinase 2 (Homo sapiens) (UniProt Q13237).
T6 sequence (whole entry): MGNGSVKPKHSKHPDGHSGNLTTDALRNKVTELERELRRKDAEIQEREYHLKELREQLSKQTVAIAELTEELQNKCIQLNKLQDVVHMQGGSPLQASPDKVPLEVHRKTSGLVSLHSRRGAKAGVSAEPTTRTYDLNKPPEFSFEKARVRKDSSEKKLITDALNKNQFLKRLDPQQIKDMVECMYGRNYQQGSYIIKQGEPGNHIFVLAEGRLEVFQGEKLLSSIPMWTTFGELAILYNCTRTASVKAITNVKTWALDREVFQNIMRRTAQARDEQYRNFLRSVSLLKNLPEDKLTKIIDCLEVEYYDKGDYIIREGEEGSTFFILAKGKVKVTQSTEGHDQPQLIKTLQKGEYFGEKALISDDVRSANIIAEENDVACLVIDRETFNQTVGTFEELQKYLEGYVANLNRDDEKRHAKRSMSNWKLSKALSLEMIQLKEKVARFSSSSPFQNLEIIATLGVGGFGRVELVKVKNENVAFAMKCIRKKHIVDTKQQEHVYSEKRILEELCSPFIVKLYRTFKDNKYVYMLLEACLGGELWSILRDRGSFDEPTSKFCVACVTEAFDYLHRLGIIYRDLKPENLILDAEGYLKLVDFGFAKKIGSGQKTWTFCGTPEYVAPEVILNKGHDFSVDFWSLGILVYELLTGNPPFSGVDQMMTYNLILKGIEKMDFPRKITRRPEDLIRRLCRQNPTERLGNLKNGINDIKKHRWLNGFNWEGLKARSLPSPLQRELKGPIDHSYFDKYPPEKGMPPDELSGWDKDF
As to conditions: at 0.1 µM.

The target in assay [17] is T6, cGMP-dependent protein kinase 2 (Homo sapiens). The note with it: at 1 µM.
For assay [18], the target named is T7, cAMP-dependent protein kinase catalytic subunit PRKX (Homo sapiens) (UniProt P51817).
T7 sequence (whole entry): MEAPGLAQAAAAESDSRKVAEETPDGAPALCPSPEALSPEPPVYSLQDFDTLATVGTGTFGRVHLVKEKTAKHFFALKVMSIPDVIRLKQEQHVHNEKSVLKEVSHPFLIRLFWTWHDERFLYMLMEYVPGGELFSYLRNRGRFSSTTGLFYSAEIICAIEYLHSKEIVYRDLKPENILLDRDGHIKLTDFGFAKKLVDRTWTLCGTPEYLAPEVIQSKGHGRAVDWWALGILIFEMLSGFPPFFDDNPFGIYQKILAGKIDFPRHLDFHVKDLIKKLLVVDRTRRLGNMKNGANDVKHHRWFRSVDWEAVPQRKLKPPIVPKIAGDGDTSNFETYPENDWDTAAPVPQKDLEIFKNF
As to conditions: at 0.1 µM.

The target of assay [19] is T7, cAMP-dependent protein kinase catalytic subunit PRKX (Homo sapiens). As to conditions: at 1 µM.
The target in assay [20] is Rho-associated protein kinase 1 (Homo sapiens) (UniProt Q13464). As to conditions: at 0.1 µM.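 Further: values are mean percent inhibition of ROCK1.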
Rho-associated protein kinase 1 (Homo sapiens), sequence (Q13464 2-1354 limits assumed): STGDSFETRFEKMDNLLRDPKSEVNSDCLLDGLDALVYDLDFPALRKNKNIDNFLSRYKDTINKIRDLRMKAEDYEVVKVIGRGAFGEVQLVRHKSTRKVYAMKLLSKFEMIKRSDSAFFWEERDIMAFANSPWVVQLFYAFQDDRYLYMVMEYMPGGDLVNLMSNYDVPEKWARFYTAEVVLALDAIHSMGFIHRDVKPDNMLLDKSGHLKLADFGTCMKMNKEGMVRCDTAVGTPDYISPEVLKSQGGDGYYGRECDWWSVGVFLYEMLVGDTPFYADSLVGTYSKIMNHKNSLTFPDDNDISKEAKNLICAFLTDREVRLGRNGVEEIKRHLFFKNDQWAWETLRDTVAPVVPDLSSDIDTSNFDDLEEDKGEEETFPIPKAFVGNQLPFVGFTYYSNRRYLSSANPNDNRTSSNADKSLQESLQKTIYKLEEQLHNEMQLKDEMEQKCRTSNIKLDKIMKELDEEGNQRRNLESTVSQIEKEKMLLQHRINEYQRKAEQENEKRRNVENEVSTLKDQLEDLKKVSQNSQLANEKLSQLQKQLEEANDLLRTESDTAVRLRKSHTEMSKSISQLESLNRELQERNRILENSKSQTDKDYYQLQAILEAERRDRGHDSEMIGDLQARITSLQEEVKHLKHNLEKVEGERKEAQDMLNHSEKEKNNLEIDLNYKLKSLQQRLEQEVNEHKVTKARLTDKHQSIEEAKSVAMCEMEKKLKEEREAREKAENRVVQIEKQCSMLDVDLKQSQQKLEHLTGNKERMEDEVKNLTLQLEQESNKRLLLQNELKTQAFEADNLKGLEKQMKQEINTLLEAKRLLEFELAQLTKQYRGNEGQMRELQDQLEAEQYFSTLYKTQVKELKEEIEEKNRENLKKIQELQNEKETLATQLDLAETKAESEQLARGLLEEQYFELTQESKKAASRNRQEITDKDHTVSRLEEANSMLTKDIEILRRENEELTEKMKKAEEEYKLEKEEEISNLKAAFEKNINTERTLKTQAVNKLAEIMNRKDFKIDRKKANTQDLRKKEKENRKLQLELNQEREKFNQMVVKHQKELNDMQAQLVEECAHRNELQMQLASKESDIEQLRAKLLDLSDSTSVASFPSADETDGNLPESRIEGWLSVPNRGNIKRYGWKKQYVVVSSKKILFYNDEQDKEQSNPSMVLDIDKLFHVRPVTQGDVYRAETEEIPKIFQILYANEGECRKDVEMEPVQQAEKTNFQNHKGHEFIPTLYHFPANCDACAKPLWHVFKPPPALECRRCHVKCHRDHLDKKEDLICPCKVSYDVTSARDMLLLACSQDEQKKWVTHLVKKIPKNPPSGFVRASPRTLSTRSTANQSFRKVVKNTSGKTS

As to `COc1cc2ncn(-c3cc(OCc4ccccc4C(F)(F)F)c(C(C)=O)s3)c2cc1OC`, the inhibition in assay [1] was found to be 0.33%; in [2], 0.95%; in [3], 1.41%; in assay [4] it was 1.39%; in [5], 0.74%; in assay [6] it was 0.72%. In addition, the inhibition turned out to be 0.23% in assay [7]; 3.39% in assay [8]; 5.09% in [9]; 2.5% in assay [10]; 2.55% in assay [11]; 2.93% in assay [12]. For the same compound, the inhibition in assay [13] was found to be 3.23%; in [14], 1.35%; in [15], 0.72%; in assay [16] it was 0.9%; in [17], 0%; in [18] it was 0.6%. For the same compound, the inhibition in [19] worked out at 0.44%; in [20], 0.94%.

Turning to `O=C(Nc1ccc(Oc2ccc3[nH]c(NC(=O)c4ccccc4)nc3c2)cc1)Nc1cc(C(F)(F)F)ccc1F`, the inhibition in assay [1] amounted to 3.66%; in assay [2], 1.82%; in assay [3] it was 0.93%; in assay [4] it was 1.79%; in [5], 2.18%; in [6], 1.51%. The inhibition in assay [7] is 4.95%; in [8] it was 2.05%; in assay [9] it was 3.41%; in assay [10], 3.12%; in [11] it was 4.25%; in assay [12], 3.06%. Moreover, the inhibition is 3.63% in assay [13]; 2.01% in [14]; 3.65% in assay [15]; 1.4% in [16]; 2.23% in [17]; 1.55% in assay [18]. For the same compound, the inhibition in assay [19] was 1.09%; in assay [20], 0.24%.
